Sampled rows, rich in hits. Any-hit rate of the full collection: about 4.6%.
TRHR PAM = TRH receptor (human) allosteric enhancement; P34981; TRHR cells, fluo-8 calcium fluorescence, EC20 TRH enhancement; enhancement, % at 2 µM; 360,000 tested, 0.66% active; in the data active = enhancement above about 30%
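TRHR-expressing cells loaded with fluo-8 calcium dye were read kinetically (ex 480/em 530) during compound addition, then stimulated with an EC20 of TRH (10 nM final). Enhancement of the Gq-mediated intracellular calcium response was scored.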
D1 antagonist = human D1 dopamine receptor antagonism; P21728; HEK293 TREx D1 cells, calcium flux, dopamine EC80; hits give low values; activity change, negative = inhibition, % at 10 µM; 360,000 tested, 3.2% active; AID 504652; in the data active = activity change below about -30%
Target sequence (P21728 whole entry, looked up): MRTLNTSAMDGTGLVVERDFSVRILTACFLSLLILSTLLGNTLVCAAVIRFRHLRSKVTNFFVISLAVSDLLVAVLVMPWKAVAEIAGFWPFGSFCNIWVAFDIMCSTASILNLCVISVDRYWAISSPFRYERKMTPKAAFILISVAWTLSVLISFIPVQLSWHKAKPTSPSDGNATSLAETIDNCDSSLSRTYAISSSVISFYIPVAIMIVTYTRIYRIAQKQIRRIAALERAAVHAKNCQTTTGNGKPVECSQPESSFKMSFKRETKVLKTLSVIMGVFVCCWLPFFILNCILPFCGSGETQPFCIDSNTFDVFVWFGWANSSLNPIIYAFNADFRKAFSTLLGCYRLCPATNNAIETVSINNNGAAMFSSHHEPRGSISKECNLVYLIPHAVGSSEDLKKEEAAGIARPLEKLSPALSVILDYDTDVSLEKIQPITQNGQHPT
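Antagonism measured as reduced calcium response to an EC80 dopamine addition following 180 s compound pre-read; cells were inducible HEK293 Trex D1 plated overnight at 30 C, read kinetically at 1 cycle/sec.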
D1 potentiator = enhances dopamine response at the human D1 receptor. AID 504651. P21728. 360,000 tested, 0.036% active. potentiation, % at 10 µM. HEK293 TREx D1 cells, calcium flux, dopamine EC20 potentiation; in the data active = potentiation above about 30%
TRHR ag = TRH receptor (human) agonism; AID 493084; P34981; TRHR cells, calcium flux fluo-8, FDSS agonist mode; activation, % at 2 µM; 360,000 tested, 0.18% active
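Agonist-mode FDSS calcium read (Ex 480/Em 530, 1 s cycles) in 1536-well TRHR cells with fluo-8 dye, after 10-cycle baseline and 23 nL compound addition; TRH at EC20 (10 nM final) added afterwards for the enhancer phase.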
Epigenetic reg = regulators of epigenetic silencing causing reporter derepression in mouse cells | 280,000 tested, 0.2% active | murine LDR cells, GFP reporter derepression, 30 h | AID 1865 | Potency, µM (titrated, usually from 53.9 µM), usual class: activators; active = well fitted activation curve with a large enough effect; inconclusive = small, poorly fitted or top-dose-only effect; also: nearly all actives have a fitted effect of over 60% in size
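Readout is the number of GFP-expressing murine LDR cells, counted by cytometry following washing. Cells were treated with compound for 30 h at 37 C; the stably integrated CMV-GFP locus is normally silent.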
D1 agonist = human D1 receptor agonism | HEK293 T-REx D1 cells, calcium flux, agonist mode | activation, % at 2 µM | 360,000 tested, 1% active | AID 504660
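Agonism was scored from calcium flux recorded over 180 s (1 read/s) after pintool compound addition, following a 10-cycle baseline. Cells were inducible force-coupled HEK293 TREx D1, plated overnight at 30 C and loaded with no-wash calcium dye.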
Large screens that a line does not name were inactive; ! = repeats disagree. Rule as the data show it, unless noted: active = activation above about 30%; inactive = the rest.

CC1CCCN(CCCNC(=O)c2ccc3c(c2)N(Cc2ccc(F)cc2)C(=O)c2ccccc2S3=O)C1 (centres undefined)	D1 agonist 39 (no result: Epigenetic reg)
Cc1cc(C)nc(-n2nc(C)c3c2NC(=O)CC3c2ccccc2OC(C)C)n1 (centres undefined)	none
CCOc1ccc(NC(=O)CC2C(=O)N(c3ccccc3)C(=O)N2Cc2ccco2)cc1 (centres undefined)	D1 antagonist -42
CCCCN(C)CCCNC(=O)Cn1ncc2c3ccccc3n(Cc3cc(C)ccc3C)c2c1=O	D1 agonist 96
COc1ccc(/C(C)=N/N=C2/NC(=O)CC(C(=O)O)S2)cc1F (centres undefined)	D1 antagonist -31.4
CC1=Nc2cc(C(=O)N3CCCC3)ccc2Sc2ccc(C)cc21	none (no result: Epigenetic reg)
c1ccc(-n2c(Sc3cnccn3)nnc2-c2cccs2)cc1	TRHR PAM 31.2
Oc1[nH]c2ccccc2c1N=NC(=S)NCC1CCCO1 (centres undefined)	D1 antagonist -45
S=C(NCCc1cccc(Cl)c1)NC1CCCCC1	D1 antagonist -37.6 (no result: Epigenetic reg)
CCOc1ccc(NS(=O)(=O)c2ccc3[nH]c4c(c3c2)CCCCC4)cc1	none
O=C(CCCCCCC(=O)c1ccccc1)c1ccccc1	D1 antagonist -32
Cc1cc(SCC(=O)NCc2ccccc2Cl)nc(=O)[nH]1	none (no result: D1 antagonist)
COc1ccc(C2C(C(=O)Nc3ccccc3)=C(C)Nc3c(C(=O)Nc4ccccc4)cnn32)cc1 (centres undefined)	none
CCN1CC2=C(OC(N)=C(C#N)C2c2ccccc2)/C(=C\c2ccccc2)C1 (centres undefined)	D1 antagonist -73
CCCC12CN3CC(C)(CN(C1)C3c1cn(C)c3ccccc13)C2=O (centres undefined)	none
COC(=O)Nc1nnc(/C=C/c2ccccc2)s1	none
Cc1ccccc1N=C1SCC(=O)N1Cc1ccccc1	none
COc1ccc(-c2coc3cc(OC(C)=O)cc(OC(C)=O)c3c2=O)cc1	none (no result: TRHR PAM, D1 antagonist, D1 potentiator, TRHR ag, D1 agonist)
Cc1ccc(-c2nnc(C3CCN(S(=O)(=O)c4ccc(C)c(C)c4)CC3)o2)cc1	none
O=C(NCCCN1CCCC1=O)C(=O)Nc1cccc(F)c1	D1 antagonist -44 (no result: Epigenetic reg)
COc1ccc(C[C@H]2CN3C(=NC[C@@H]3C(C)C)N2C[C@H](C)NC(=O)c2ccc(C)c(Br)c2)cc1	none
O=C(NCCN1CCN(c2cccc(Cl)c2)CC1)Nc1ccccc1	none
CCC1(c2ccc(F)cc2)NC(=O)N(CC(=O)c2cc(C)n(C3CC3)c2C)C1=O (centres undefined)	D1 agonist 41.3 (no result: Epigenetic reg)
Cc1csc(N/N=C/c2ccc([N+](=O)[O-])cc2)n1	D1 antagonist -35.2 (no result: Epigenetic reg)
CCc1ccc(NC(=O)C(=O)NCC(c2cccnc2)N2CCN(C)CC2)cc1 (centres undefined)	D1 agonist 53
CC(=O)c1cccc(NC(=O)COC(=O)[C@@H](NC(=O)OCc2ccccc2)C(C)C)c1	D1 antagonist -95.3
Cn1cc(-c2nnnn2-c2cccc(C(F)(F)F)c2)c(C(F)(F)F)n1	D1 antagonist -37
Fc1ccc(-n2ncc3c(NCCCn4ccnc4)ncnc32)cc1	none
CN(C)c1ccc(/C=C/c2ccc3ccccc3[n+]2C)cc1	none
O=C1C(C2=C(O)c3ccccc3C2=O)=Nc2ccccc21	Epigenetic reg 7.94µM
Cc1cccc(Cn2c(=O)n(Cc3ccccc3)c(=O)c3oc4ccccc4c32)c1	none
CC(C)CCNC(=S)Nc1ccc([N+](=O)[O-])cc1	D1 antagonist -46, D1 agonist 34
Cc1ccc(NC(=S)N(CCN(C)C)Cc2cccs2)cc1	D1 antagonist -36
COc1ccc(Nc2nc(N)c3ccccc3n2)c(OC)c1	D1 antagonist -37.4 (no result: Epigenetic reg)
C=CCc1ccccc1OCc1nc2ccc(C)cc2[nH]1	D1 antagonist -37
S=c1[nH]nc(-c2cccnc2)n1Cc1ccccc1	none
O=C(Cc1ccccc1)Nc1ccc(NC(=O)Cc2ccccc2)c(Cl)c1	D1 antagonist -36 (no result: Epigenetic reg)
COc1ccc(NC(=O)C2=CC(c3ccc(C)cc3)=NS(=O)(=O)N2C)cc1	D1 antagonist -32.8 (no result: Epigenetic reg)
Cc1ccc(S(=O)(=O)NCCC(=O)N2CCCCC2)cc1	none
O=C1CN(C(=O)COc2ccc(Cl)cc2Cl)C(c2ccc(F)cc2)c2cc(F)ccc2N1 (centres undefined)	none
COc1ccc(OCCCCn2c(-c3ccc(Cl)cc3)nc3ccccc3c2=O)cc1	none
CCC(C)c1ccccc1OCCCNC1CCCC1 (centres undefined)	D1 antagonist -34, D1 agonist 39 (no result: Epigenetic reg)
CN1CCN(CCCC(=O)c2ccc(F)cc2)CC1	none
O=S(=O)(c1ccc(Cl)cc1)N1CCCCCC1	none (no result: Epigenetic reg)
CCOC(=O)c1sc2nc(CC(=O)OC)nc(N(C)CCc3ccccn3)c2c1C	D1 antagonist -30
COCCN(C(=S)Nc1ccccc1C)C(C)c1ccco1 (centres undefined)	D1 antagonist -70.8
O=C(C1=C[C@H](c2ccc(Br)cc2)C[C@H](OCc2ccc(CO)cc2)O1)N1CCOCC1	D1 antagonist -33.0
Cc1ccc2oc3c(c(=O)c2c1)C(c1cccc(O)c1)N(Cc1ccccc1Cl)C3=O (centres undefined)	D1 antagonist -55
CCOC(=O)N1CCC(N(C(=O)Nc2cccc(OC)c2)C(C)CC)CC1 (centres undefined)	none
N#CCC(=O)Nc1ccc(C(=O)NCC(c2ccco2)N2CCCCC2)cc1 (centres undefined)	TRHR PAM 38
CCc1ccccc1NC(=O)C1=CC(c2ccc(OC)c(OC)c2)=NS(=O)(=O)N1C	D1 agonist 34.5!
O=C(Cn1c(=O)n(-c2ccc(Cl)cc2)c(=O)c2c3c(sc21)CCCCC3)Nc1cccc(Cl)c1	none
Cc1ccc(-n2nnnc2CNC(=O)c2ccccc2)cc1C	none
COc1ccc2c(c1OC)C(=O)N1c3ccccc3C(=O)OC21 (centres undefined)	none (no result: TRHR PAM, D1 antagonist, D1 potentiator, TRHR ag, D1 agonist)
COc1ccccc1N(CC(=O)N/N=C(\C)c1cccc(Br)c1)S(C)(=O)=O	D1 antagonist -30
CC(C)(CN1CCOCC1)NS(=O)(=O)c1ccccc1	none (no result: Epigenetic reg)
O=C(Nc1cccc(-c2nc3ccccc3s2)c1)c1cc(-n2cnnc2)ccc1Cl	none
Cc1cccc(Oc2ccccc2NC(=O)CSCC(=O)Nc2cc(C)on2)c1	D1 antagonist -44 (no result: Epigenetic reg)
O=C1CSC(=Nc2cccc(Cl)c2Cl)N1Cc1cccnc1	D1 antagonist -34.8
COc1ccc2oc(-c3ccc(C)c(NC(=O)c4ccc(N5CCCCC5)c([N+](=O)[O-])c4)c3)nc2c1	none
COc1ccc(OC)c(-n2c(C)ccc2-c2ccc(S(C)(=O)=O)cc2)c1	D1 antagonist -68.5
CC1CC(C)CN(CCOc2cccc(Cl)c2Cl)C1 (centres undefined)	D1 antagonist -35
CN1CCc2c(sc(NC(=O)c3cc(Cl)sc3Cl)c2C(N)=O)C1	D1 antagonist -31.7 (no result: Epigenetic reg)

Bioassay records (PubChem BioAssay)
